Measurements from PubChem BioAssay.
Active and inactive are the calls of the source.

Tests used:
[1] = test system: Human papillomavirus type 1a protein E7 (residues 44-93); assay: small molecules binding HPV E7 44-93 – biochemical, small-molecule microarray, residues 44-93, 635 nm fluorescence, primary screen (AID 1108); conditions: fluorescence 635 nm, higher = more signal;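 note: E7 fragment applied at 1 µg/mL in TBST for 1 h at 4 C; score combines spot fluorescence with its signal to noise ratio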
[2] = hepatitis C replication reporter changes, two-sided – Huh7 cells, luciferase reporter, HCV replication inhibitor project, primary screen (AID 1109); conditions: Huh7 HCV replicon luciferase reporter, 48 h; higher = more signal;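 note: huh7 hepatoma cells harbouring a luciferase neomycin HCV replicon reporter; luciferase luminescence as measure of HCV replicon replication; test concentration not given here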
[3] = target: Left-right determination factor 2 (Homo sapiens) (UniProt O00292); assay: small molecules binding LEFTY2 protein – biochemical, small-molecule microarray, 635 nm fluorescence scan, primary screen (AID 1110); conditions: higher = more signal
[4] = target: Calmodulin-1 (Homo sapiens) (UniProt P0DP23); assay: small molecules binding calmodulin-1 with EGTA – biochemical, small-molecule microarray, Cy5-labelled CALM1, profiling panel (AID 1111); conditions: Cy5-CALM1 binding fluorescence, higher = more signal;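 note: labelled calmodulin applied in Tris saline Tween buffer holding calcium plus EGTA and DTT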
[5] = target: Calmodulin-1 (Homo sapiens) (UniProt P0DP23); assay: small molecules binding Ca-loaded calmodulin-1 – biochemical, small-molecule microarray, Cy5-labelled CALM1, plus calcium, artefact control for SMM control-protein annotation, profiling panel (AID 1112); conditions: Cy5-CALM1 binding fluorescence, higher = more signal;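 note: score merges spot fluorescence with signal to noise from triplicate slides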
[6] = probe aWnt5a binding to arrayed compounds – biochemical, biotinylated probe, 635/667 nm fluorescence, primary screen (AID 1113); conditions: small-molecule microarray, higher = more signal;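 note: score merges 667 nm fluorescence intensity with signal-to-noise per printed feature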
[7] = probe aShh binding to arrayed compounds – biochemical, biotinylated probe, 635/667 nm fluorescence, primary screen (AID 1114); conditions: small-molecule microarray, higher = more signal;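 note: probe is biotin-labelled aShh protein from a stem cell growth factor screen; measures binding of labelled protein to compounds printed on the slide; score merges feature fluorescence at 667 nm with signal-to-noise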
[8] = probe aNog binding to arrayed compounds – biochemical, biotinylated probe, 635/667 nm fluorescence, primary screen (AID 1115); conditions: small-molecule microarray, higher = more signal;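 note: probe is biotinylated aNog protein used at 0.15 µg/mL for 1 h at 4 C; z-score combines 667 nm fluorescence of each spot with its signal to noise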
[9] = target: Torsin-1A-interacting protein 1 (Homo sapiens) (UniProt Q5JTV8); assay: compound microarray binding of lysate hLAP1 – cell lysate, small-molecule microarray, COS7 lysate, 635/667 nm fluorescence, primary screen (AID 1116); conditions: 635 nm fluorescence, higher = more signal
[10] = target: Alpha-bungarotoxin (Bungarus multicinctus) (UniProt P60615); assay: compounds binding labelled alpha-BTX control protein – biochemical, small-molecule microarray, Alexa647 label, 635/667 nm fluorescence, artefact control for SMM control protein annotation, profiling panel (AID 1117); conditions: alpha-BTX-A647 binding fluorescence, higher = more signal
Albumin (Bos taurus) = Albumin (Bos taurus) (UniProt P02769); assay: compounds binding labelled BSA control protein – biochemical, small-molecule microarray, Alexa647 label, 635/667 nm fluorescence, artefact control for SMM control protein annotation, profiling panel (AID 1118); conditions: BSA-A647 binding, fluorescence 635 nm, higher = more signal;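 note: score merges 667 nm emission intensity and signal-to-noise per printed compound spot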
[11] = probe aXIP binding to arrayed compounds – biochemical, NeuroSMM set, 635/667 nm fluorescence, primary screen (AID 1119); conditions: small-molecule microarray, higher = more signal, called active from +8 up or from −8 down;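 note: probe is the protein aXip251-270 applied at 1 µg/mL to compound-printed slides; binding of probe to printed compounds measured as 667 nm fluorescence plus signal to noise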
[12] = probe aNOTCH3 binding on compound microarray – biochemical, small-molecule microarray, 635/667 nm fluorescence, primary screen (AID 1120); conditions: higher = more signal;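 note: probe is a biotin-tagged antibody raised against NOTCH3 rather than NOTCH3 protein; score merges spot fluorescence near 667 nm with spot signal to noise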
[13] = probe aNOTCH2 binding on compound microarray – biochemical, small-molecule microarray, 635/667 nm fluorescence, primary screen (AID 1121); conditions: higher = more signal;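 note: score merges feature fluorescence read at 667 nm with its signal to noise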
[14] = target: Carbonic anhydrase 2 (Homo sapiens) (UniProt P00918); assay: compounds binding carbonic anhydrase 2 – biochemical, small-molecule microarray, Alexa647-labelled CAII, profiling panel (AID 1122); conditions: CAII-A647 binding fluorescence, higher = more signal
[15] = COS7 lysate on small-molecule microarray, probe aHis, 635 nm (AID 1123); conditions: COS7 cell lysate, fluorescence, higher = more signal;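 note: z-score combines 667nm fluorescence intensity with signal-to-noise per printed compound spot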
[16] = probe aLAP1 signal on lysate-treated microarray – cell lysate, small-molecule microarray, COS7 lysate, primary screen (AID 1124); conditions: probe aLAP1, fluorescence, higher = more signal;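 note: lysate comes from COS7 cells expressing LAP1 and is applied at 0.3 µg/mL; score merges spot fluorescence near 667 nm with signal-to-noise over triplicate slides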
Sam68 (KHDRBS1) = assay: compounds binding KHDRBS1 protein – biochemical, small-molecule microarray, 635 nm fluorescence, primary screen (AID 1125); conditions: higher = more signal;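 note: score merges 667 nm channel intensity with signal to noise over triplicate slides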
[17] = test system: Chordin-like protein 2 (CHRDL2); assay: compounds binding chordin-like 2 – biochemical, small-molecule microarray, 635 nm fluorescence, primary screen (AID 1126); conditions: fluorescence 635 nm, higher = more signal;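 note: printed compound slides probed with Chrdl2 protein at 4 µg/mL for 1 h at 4 C; score merges 667 nm emission intensity with signal to noise over three replicate slides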
[18] = target: Concanavalin-A (Canavalia ensiformis) (UniProt P02866); assay: compounds binding concanavalin A lectin – biochemical, small-molecule microarray, Alexa647 label, 635 nm, artefact control for SMM control protein annotation, primary screen (AID 1127); conditions: ConA-A647 binding fluorescence, higher = more signal;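 note: z combines 667 nm emission intensity with signal-to-noise across three replicate slides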
Concanavalin-A (Canavalia ensiformis), sequence (P02866 whole entry, looked up): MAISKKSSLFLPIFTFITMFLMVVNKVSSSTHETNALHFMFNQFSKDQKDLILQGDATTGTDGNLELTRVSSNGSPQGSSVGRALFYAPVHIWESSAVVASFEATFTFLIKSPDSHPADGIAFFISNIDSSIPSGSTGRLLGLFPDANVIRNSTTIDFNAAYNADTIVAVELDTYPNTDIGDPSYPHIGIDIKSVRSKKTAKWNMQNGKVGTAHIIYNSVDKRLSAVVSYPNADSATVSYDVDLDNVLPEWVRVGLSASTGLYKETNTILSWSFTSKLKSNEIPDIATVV

Alpha-bungarotoxin (Bungarus multicinctus), sequence (P60615 whole entry, looked up): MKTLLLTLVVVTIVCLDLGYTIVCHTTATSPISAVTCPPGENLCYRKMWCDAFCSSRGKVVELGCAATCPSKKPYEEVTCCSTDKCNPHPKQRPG
Albumin (Bos taurus), sequence (P02769 whole entry, looked up): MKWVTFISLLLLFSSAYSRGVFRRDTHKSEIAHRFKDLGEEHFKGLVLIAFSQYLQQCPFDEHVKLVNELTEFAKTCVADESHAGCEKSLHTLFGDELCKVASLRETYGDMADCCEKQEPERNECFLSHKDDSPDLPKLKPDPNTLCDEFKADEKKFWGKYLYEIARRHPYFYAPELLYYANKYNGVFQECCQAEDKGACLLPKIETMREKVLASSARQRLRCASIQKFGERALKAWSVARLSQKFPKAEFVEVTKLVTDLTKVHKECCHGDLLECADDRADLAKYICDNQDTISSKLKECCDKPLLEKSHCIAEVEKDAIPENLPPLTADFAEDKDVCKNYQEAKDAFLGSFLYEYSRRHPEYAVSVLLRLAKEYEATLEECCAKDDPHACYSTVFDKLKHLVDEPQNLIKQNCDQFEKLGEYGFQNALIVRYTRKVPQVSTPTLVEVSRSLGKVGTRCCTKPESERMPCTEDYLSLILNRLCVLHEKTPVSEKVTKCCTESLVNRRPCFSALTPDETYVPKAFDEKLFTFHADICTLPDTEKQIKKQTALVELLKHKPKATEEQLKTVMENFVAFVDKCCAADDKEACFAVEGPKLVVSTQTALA
Left-right determination factor 2 (Homo sapiens), sequence (O00292 whole entry, looked up): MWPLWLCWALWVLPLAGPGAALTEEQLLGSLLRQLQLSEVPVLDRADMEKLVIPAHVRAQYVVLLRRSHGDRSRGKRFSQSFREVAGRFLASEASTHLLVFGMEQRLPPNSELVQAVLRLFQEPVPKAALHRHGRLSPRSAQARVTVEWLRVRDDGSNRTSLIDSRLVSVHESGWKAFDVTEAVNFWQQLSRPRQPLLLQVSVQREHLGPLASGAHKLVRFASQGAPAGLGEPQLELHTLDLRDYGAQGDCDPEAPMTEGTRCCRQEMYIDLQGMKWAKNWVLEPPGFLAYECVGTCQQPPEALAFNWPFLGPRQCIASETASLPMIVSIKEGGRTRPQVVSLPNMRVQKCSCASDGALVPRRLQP
Torsin-1A-interacting protein 1 (Homo sapiens), sequence (Q5JTV8 whole entry, looked up): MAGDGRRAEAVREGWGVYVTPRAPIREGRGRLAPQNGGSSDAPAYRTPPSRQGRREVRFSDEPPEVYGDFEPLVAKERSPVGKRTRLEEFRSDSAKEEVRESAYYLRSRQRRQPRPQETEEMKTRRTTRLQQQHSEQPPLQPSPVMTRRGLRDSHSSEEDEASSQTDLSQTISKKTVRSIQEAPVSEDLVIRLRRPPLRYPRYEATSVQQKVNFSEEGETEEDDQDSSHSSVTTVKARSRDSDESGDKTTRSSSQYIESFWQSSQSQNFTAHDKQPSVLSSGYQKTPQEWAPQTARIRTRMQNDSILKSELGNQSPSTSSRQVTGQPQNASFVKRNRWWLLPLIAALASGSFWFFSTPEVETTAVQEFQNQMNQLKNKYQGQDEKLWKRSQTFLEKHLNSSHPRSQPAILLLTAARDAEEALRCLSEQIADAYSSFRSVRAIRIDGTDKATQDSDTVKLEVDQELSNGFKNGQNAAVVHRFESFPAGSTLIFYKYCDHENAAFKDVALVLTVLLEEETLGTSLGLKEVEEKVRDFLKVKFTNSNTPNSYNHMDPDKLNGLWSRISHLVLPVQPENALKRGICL

O=C1OCCC/C=C\[C@H]2OC34C=CCN(Cc5ccccc5)C(=O)[C@H]3N(CCCCCO)C(=O)[C@@H]4C12 (stereo not given in full)
composite z-score [1]: -0.486
z-score [2]: -1.06
composite z-score [3]: -0.296
composite z-score [4]: -1
composite z-score [5]: -0.775
composite z-score [6]: -0.169
composite z-score [7]: 0.0121
composite z-score [8]: 0.0847
composite z-score [9]: 2.22
composite z-score [10]: -1.57
composite z-score (Albumin (Bos taurus)): 0.499
composite Z-score [11]: -0.615 (inactive)
composite z-score [12]: -0.366
composite z-score [13]: -0.112
composite z-score [14]: 0.861
composite z-score [15]: 3.41
composite z-score [16]: 1.65
composite z-score (Sam68 (KHDRBS1)): -0.904
composite z-score [17]: -0.906
composite z-score [18]: -1.64

C=CCOC(=O)[C@H]1[C@@H]2C(=O)O[C@@H](c3ccccc3)[C@@H](c3ccccc3)N2[C@@H](c2ccc(OCCOC(=O)[C@H]3C[C@H]4C(=O)NCC(=O)N4[C@H]3c3ccc(O)cc3)cc2)[C@]12C(=O)Nc1ccc(I)cc12
composite z-score [1]: 0.429
z-score [2]: -1.58
composite z-score [3]: 0.788
composite z-score [4]: 0.275
composite z-score [5]: 0.295
composite z-score [6]: -0.1
composite z-score [7]: -0.367
composite z-score [8]: -0.158
composite z-score [9]: 0.365
composite z-score [10]: -0.303
composite z-score (Albumin (Bos taurus)): 0.163
composite Z-score [11]: -0.0149 (inactive)
composite z-score [12]: -0.0647
composite z-score [13]: -0.104
composite z-score [14]: 0.0742
composite z-score [15]: 0.737
composite z-score [16]: 0.0174
composite z-score (Sam68 (KHDRBS1)): 0.503
composite z-score [17]: 0.677
composite z-score [18]: 1.13

COC(=O)[C@@]1(CCC(=O)OC(C)(C)C)N=C(c2ccc(OCCCO)cc2)O[C@H]1c1ccccc1CN=[N+]=[N-]
composite z-score [1]: 0.263
z-score [2]: -2.6
composite z-score [3]: -0.471
composite z-score [4]: 0.183
composite z-score [5]: -0.222
composite z-score [6]: 0.0079
composite z-score [7]: -0.0035
composite z-score [8]: -0.0655
composite z-score [9]: 0.868
composite z-score [10]: 0.592
composite z-score (Albumin (Bos taurus)): -0.0515
composite Z-score [11]: 0.69 (inactive)
composite z-score [12]: -0.0984
composite z-score [13]: -0.0786
composite z-score [14]: 0.743
composite z-score [15]: 1.41
composite z-score [16]: 0.348
composite z-score (Sam68 (KHDRBS1)): -0.126
composite z-score [17]: -0.141
composite z-score [18]: 0.855

CN(C)CCCNC(=O)[C@@]1(Cc2ccccc2I)c2ccccc2C(=O)N(Cc2ccccc2)[C@H]1c1ccc(CO)cc1
composite z-score [1]: 1.41
z-score [2]: -3.36
composite z-score [3]: 0.189
composite z-score [4]: -0.489
composite z-score [5]: -0.636
composite z-score [6]: 0.22
composite z-score [7]: -0.32
composite z-score [8]: 0.84
composite z-score [9]: 1.21
composite z-score [10]: 0.542
composite z-score (Albumin (Bos taurus)): -0.6
composite Z-score [11]: -0.307 (inactive)
composite z-score [12]: -0.467
composite z-score [13]: -0.247
composite z-score [14]: 0.362
composite z-score [15]: 3.21
composite z-score [16]: 1.41
composite z-score (Sam68 (KHDRBS1)): 1.3
composite z-score [17]: 0.613
composite z-score [18]: 1.09

C/C=C/CN(C(=O)C#Cc1ccccc1)[C@H](CO[Si](C)(C)C(C)(C)C)c1ccccc1
composite z-score [1]: 0.0833
z-score [2]: -0.944
composite z-score [3]: -0.594
composite z-score [4]: -0.855
composite z-score [5]: -1.76
composite z-score [6]: -0.286
composite z-score [7]: -0.372
composite z-score [8]: -0.338
composite z-score [9]: -0.721
composite z-score [10]: -2.16
composite z-score (Albumin (Bos taurus)): -0.907
composite Z-score [11]: -0.357 (inactive)
composite z-score [12]: -0.384
composite z-score [13]: -0.22
composite z-score [14]: 0.599
composite z-score [15]: 0.043
composite z-score [16]: -0.155
composite z-score (Sam68 (KHDRBS1)): 0.248
composite z-score [17]: -0.553
composite z-score [18]: -1.17

CCCCC(=C=CC[C@H](O)c1ccc(OCCO)cc1)C[C@H](O)c1ccccn1
composite z-score [1]: 1.31
z-score [2]: -0.028
composite z-score [3]: 0.295
composite z-score [4]: 0.587
composite z-score [5]: -0.758
composite z-score [6]: -0.0758
composite z-score [7]: -0.0011
composite z-score [8]: 0.253
composite z-score [9]: 0.875
composite z-score [10]: 0.634
composite z-score (Albumin (Bos taurus)): -0.273
composite Z-score [11]: 0.611 (inactive)
composite z-score [12]: 0.102
composite z-score [13]: -0.0614
composite z-score [14]: 0.562
composite z-score [15]: 1.04
composite z-score [16]: 0.967
composite z-score (Sam68 (KHDRBS1)): 1.18
composite z-score [17]: 0.0162
composite z-score [18]: 0.544

[N-]=[N+]=NCc1ccccc1[C@H]1OC(c2ccc(OCCCO)cc2)=N[C@@]1(Cc1ccccc1)C(=O)N1CCOCC1
composite z-score [1]: 1.06
z-score [2]: -2.31
composite z-score [3]: 0.335
composite z-score [4]: 1.48
composite z-score [5]: 0.779
composite z-score [6]: 0.186
composite z-score [7]: -0.226
composite z-score [8]: -0.461
composite z-score [9]: 1.43
composite z-score [10]: 1.28
composite z-score (Albumin (Bos taurus)): 0.912
composite Z-score [11]: 0.475 (inactive)
composite z-score [12]: 0.754
composite z-score [13]: 0.294
composite z-score [14]: 0.55
composite z-score [15]: 2.97
composite z-score [16]: 0.204
composite z-score (Sam68 (KHDRBS1)): 1.3
composite z-score [17]: -0.0573
composite z-score [18]: 1.14

CC(C)(C)OC(=O)CC[C@]1(C(=O)N2CCOCC2)N=C(c2ccc(OCCCO)cc2)O[C@H]1c1ccccc1CN=[N+]=[N-]
composite z-score [1]: 1.36
z-score [2]: -0.229
composite z-score [3]: -0.457
composite z-score [4]: 1.27
composite z-score [5]: 0.15
composite z-score [6]: -0.0221
composite z-score [7]: -0.141
composite z-score [8]: 1.92
composite z-score [9]: 2.38
composite z-score [10]: 1.68
composite z-score (Albumin (Bos taurus)): 0.508
composite Z-score [11]: 0.341 (inactive)
composite z-score [12]: 0.116
composite z-score [13]: -0.0219
composite z-score [14]: 0.745
composite z-score [15]: 3.11
composite z-score [16]: 0.519
composite z-score (Sam68 (KHDRBS1)): 1.31
composite z-score [17]: -0.227
composite z-score [18]: 0.977

CC(C)C[C@@H]1NC(=O)[C@H]2C[C@@H](C(=O)NCCCCCCNC(=O)CS)[C@@H](c3ccc(O)cc3)N2C1=O
composite z-score [1]: 1.4
z-score [2]: -1.13
composite z-score [3]: 0.719
composite z-score [4]: 1.56
composite z-score [5]: 0.858
composite z-score [6]: -0.0718
composite z-score [7]: -0.0362
composite z-score [8]: -0.164
composite z-score [9]: 1.47
composite z-score [10]: -0.827
composite z-score (Albumin (Bos taurus)): 0.291
composite Z-score [11]: 0.741 (inactive)
composite z-score [12]: -0.0581
composite z-score [13]: 0.0018
composite z-score [14]: 0.665
composite z-score [15]: 1.73
composite z-score [16]: 0.0905
composite z-score (Sam68 (KHDRBS1)): 1.3
composite z-score [17]: 0.986
composite z-score [18]: 1.11

COCCOC(=O)N1C(=O)[C@@]2(c3cc(C#CC4=CCCCC4)ccc31)[C@H](C(=O)N1CCc3cc(OC)c(OC)cc3C1)[C@H]1C(=O)O[C@H](c3ccccc3)[C@H](c3ccccc3)N1[C@@H]2c1ccc(O)cc1
composite z-score [1]: 1.42
z-score [2]: -0.934
composite z-score [3]: 0.761
composite z-score [4]: 1.74
composite z-score [5]: 0.673
composite z-score [6]: 0.18
composite z-score [7]: 0.482
composite z-score [8]: 0.707
composite z-score [9]: 1.34
composite z-score [10]: 0.967
composite z-score (Albumin (Bos taurus)): 0.482
composite Z-score [11]: 0.334 (inactive)
composite z-score [12]: 0.285
composite z-score [13]: 0.307
composite z-score [14]: 0.267
composite z-score [15]: 1.32
composite z-score [16]: 0.858
composite z-score (Sam68 (KHDRBS1)): 1.1
composite z-score [17]: 0.463
composite z-score [18]: 1.19
